In PubChem BioAssay:
Inconclusive results are not listed. Activity calls are given as the source filed them.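 How the source made its calls, unless noted: active means Her2 level under about 52% in both replicate screens, with viability over 70% of control (limit read from the data); inconclusive means Her2 under the limit in one screen only, or viability under 70%; inactive means Her2 level above the set limit.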

Legend:
[1] = Her2 expression decrease, cell viability multiplex – SKBR3 breast tumor cells, AlphaScreen, ATP viability, primary screen (AID 461); settings: SKBR3 Her2 protein level, 18-24 h, measured here: SKBR3 viability, ATP luminescence, at 10 µM;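 on Her2 level: lower value means less Her2 protein in the cells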;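 on viability: percent of carrier control wells set as 100% viability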
[2] = biological target: Receptor tyrosine-protein kinase erbB-2 (Homo sapiens) (UniProt P04626); experiment: as above; settings: 18-24 h, at 10 µM, stronger effect = lower value
Chain of Receptor tyrosine-protein kinase erbB-2 (Homo sapiens) (P04626 whole entry, looked up): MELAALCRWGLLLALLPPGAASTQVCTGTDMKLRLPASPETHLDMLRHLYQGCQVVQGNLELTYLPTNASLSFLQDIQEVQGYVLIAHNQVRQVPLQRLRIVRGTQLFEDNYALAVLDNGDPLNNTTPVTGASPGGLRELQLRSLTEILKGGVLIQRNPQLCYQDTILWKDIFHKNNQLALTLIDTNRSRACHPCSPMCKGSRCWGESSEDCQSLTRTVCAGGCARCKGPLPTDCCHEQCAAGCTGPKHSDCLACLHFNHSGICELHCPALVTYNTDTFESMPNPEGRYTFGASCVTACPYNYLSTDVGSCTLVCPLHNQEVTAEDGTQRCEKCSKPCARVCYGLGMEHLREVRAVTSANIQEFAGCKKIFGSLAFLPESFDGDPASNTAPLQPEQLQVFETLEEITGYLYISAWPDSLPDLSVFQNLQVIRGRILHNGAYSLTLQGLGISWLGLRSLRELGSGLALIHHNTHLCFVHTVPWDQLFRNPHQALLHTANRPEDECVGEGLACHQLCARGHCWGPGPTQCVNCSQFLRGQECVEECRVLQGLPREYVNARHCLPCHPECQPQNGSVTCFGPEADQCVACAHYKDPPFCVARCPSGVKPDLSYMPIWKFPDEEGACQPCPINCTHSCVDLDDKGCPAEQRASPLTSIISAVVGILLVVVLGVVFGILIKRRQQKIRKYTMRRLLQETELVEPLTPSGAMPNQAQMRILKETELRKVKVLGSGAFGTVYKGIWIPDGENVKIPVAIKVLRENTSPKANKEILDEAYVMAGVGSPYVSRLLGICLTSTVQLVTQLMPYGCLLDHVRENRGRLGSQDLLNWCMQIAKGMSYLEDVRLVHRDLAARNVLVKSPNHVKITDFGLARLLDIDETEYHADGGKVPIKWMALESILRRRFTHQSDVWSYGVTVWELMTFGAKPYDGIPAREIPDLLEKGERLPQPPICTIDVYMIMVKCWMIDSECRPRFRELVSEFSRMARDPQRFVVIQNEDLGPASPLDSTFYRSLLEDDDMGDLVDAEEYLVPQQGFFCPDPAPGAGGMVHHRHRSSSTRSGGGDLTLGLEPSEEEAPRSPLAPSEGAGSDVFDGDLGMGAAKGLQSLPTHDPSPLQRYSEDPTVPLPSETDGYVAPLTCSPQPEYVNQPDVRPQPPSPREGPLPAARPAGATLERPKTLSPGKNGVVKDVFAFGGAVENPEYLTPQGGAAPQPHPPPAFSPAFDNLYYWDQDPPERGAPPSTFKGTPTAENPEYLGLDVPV

[3] = reduced viability of SK-BR-3 breast cancer cells – cell-based, 24 h, human, pilot screen (AID 572;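 active means viability at or below 10% of carrier control in both of two separate runs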;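 further: compound exposure lasted between 18 and 24 h rather than exactly 24 h; 100% = carrier-treated control wells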); settings: SK-BR-3 viability, CellTiter-Glo luminescence, at 10 µM, stronger effect = lower value
[4] = HUVEC growth inhibition – cell-based, human, primary screen (AID 575;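 active means viability at or below 30% in both replicate assays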;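 further: 100% = median of untreated cell wells with 0.1% DMSO on each plate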); settings: HUVEC proliferation, CellTiter-Glo luminescence, 72 h; at 10 µM; stronger effect = lower value
[5] = H69AR cell proliferation blockers – human, duplicate replicates, primary screen (AID 580;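 active means viability at or under a set limit in both replicates, limit being median viability minus 3 SD, cut at about 48% in these data, passing the limit was not always enough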;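 further: 100% = mean luminescence of untreated wells and 0% = no signal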); settings: H69AR lung tumor cells viability, ATP luminescence, 72 h; at 10 µM; stronger effect = lower value
[6] = MRP1 drug-resistance reversers in H69AR cells – cell-based, doxorubicin co-treatment, pilot screen (AID 601;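 active means viability loss from added drug above about 55%, and viability with drug at most 40%, in both replicates, limit read from the data, passing the limit was not always enough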); settings: CellTiter-Glo, 72 h, at 10 µM; for differential viability (reversal): stronger effect = higher value
[7] = yeast transport mutant growth inhibition pilot in 384-well plates, post-Golgi transport modulator project (AID 636; in the data active means inhibition above about 31%); settings: absorbance 615 nm, about 18 h, stronger effect = higher value
[8] = growth suppression of yeast trafficking mutant, preliminary HTS, modulators of trafficking downstream of Golgi apparatus project, 1536-format plate, OD 615 nm (AID 637; in the data active means inhibition above about 30%); settings: yeast transport mutant growth, absorbance 615 nm, 18 h; stronger effect = higher value
[9] = S. cerevisiae growth inhibition in permissive medium (OD615), pilot counter-assay for S. cerevisiae lifespan shortening project, permissive growth control (AID 705;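 active means growth inhibition above 25% in both replicates, a cutoff set 3 SD above the mean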); settings: OD615, 24 h, at 10 µM, stronger effect = higher value
[10] = S. cerevisiae growth inhibition in restrictive medium, OD615, pilot screen, restrictive growth control, yeast lifespan reduction project (AID 706;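 active means growth inhibition above a set limit, 3 SD over mean compound inhibition, in both replicates, cut at about 43% in these data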;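 further: modified DeaD lifespan yeast strain shifted to restrictive glucose medium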); settings: OD615, 48 h, at 10 µM, stronger effect = higher value
[11] = doxorubicin toxicity protection in MRP-1 cells – H69AR cells, CellTiter-Glo, duplicate, MRP-1 activator project, pilot screen (AID 807;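 active means viability increase at or above a cutoff of the median across tested compounds plus 3 SD, cut at about 8.5% in these data, passing the limit was not always enough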;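 further: compound pretreatment 18-22 h then 72 h combined with doxorubicin; 0% = doxorubicin alone and 100% = vehicle without doxorubicin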); settings: H69AR viability with doxorubicin, CellTiter-Glo luminescence; at 10 µM; stronger effect = higher value
[12] = viability of HCT116 without oncogenic beta-catenin – human colon tumor cells, pilot screen (AID 823;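 active means cell viability at or below a set limit in both duplicate runs, the limit being the all-compound median minus 4 SD, cut at about 23% in these data, passing the limit was not always enough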;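 further: 0% = wells killed by 20 µM Hyamine and 100% = untreated DMSO cell wells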); settings: HCT116 beta-catenin knockout viability, CellTiter-Glo, 60 h; at 10 µM; stronger effect = lower value
[13] = viability of PTEN-null HCT116 cells – cell-based, HCT116 clonal line, CellTiter-Glo, pilot screen (AID 824;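 active means viability at or below 27.92% in each of two runs, the all-compound median minus 4 SD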;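 further: 0% = 20 µM Hyamine control and 100% = vehicle cell control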); settings: HCT116 PTEN-deleted viability, 60 h, at 10 µM, stronger effect = lower value
[14] = RAM pathway blockade in budding yeast – dse1pr::URA3 reporter, 5-FOA selection, pilot screen (AID 869;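 active means inhibition over a set limit, the all-compound mean plus 3 SD, in both replicate runs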;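 further: 0% = DMSO wells with no growth and 100% = 10 µM 1-NA-PP1 with full growth; RAM network block rescues cells from 5-FOA so hits raise OD615 growth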); settings: S. cerevisiae dse1pr::URA3 5-FOA growth, OD615, 2 d; at 10 µM; stronger effect = higher value; strain carries analog-sensitive mutant Cbk1 kinase
[15] = RAM signaling pathway blockade in yeast – S. cerevisiae, Pdr1DBD-CYC8 efflux-inhibited sensitized strain, primary screen (AID 1298;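 active means RAM network inhibition above 8.4% in each of two replicates, 3 SD over the compound average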;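 further: 0% = DMSO untreated cells without growth and 100% = 10 µM 1-NA-PP1 full growth; higher means more yeast growth rescued from 5-FOA killing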); settings: S. cerevisiae cbk1-as DSE1-URA3 strain, 5-FOA growth OD615, 2 d; at 50 µM; stronger effect = higher value
[16] = H69AR cells + 2 uM doxorubicin, measured here: viability with 2 uM doxorubicin, stronger effect = lower value
[17] = H69AR cells, compound alone cytotoxicity

| SMILES | viability [1] | Her2 level [2] | viability [3] | viability [4] | viability [5] | differential viability (reversal) ([6]; H69AR cells + 2 uM doxorubicin) | viability [6, 16] | viability [6, 17] | inhibition [7] | inhibition [8] | growth inhibition [9] | growth inhibition [10] | viability increase [11] | viability [12] | viability [13] | inhibition [14] | RAM network inhibition [15] |
| --- | --- | --- | --- | --- | --- | --- | --- | --- | --- | --- | --- | --- | --- | --- | --- | --- | --- |
| CCN1CCN(C(CNC(=O)c2ccc3c(c2)OCO3)c2cccnc2)CC1 (stereo not drawn) | 89.5% | 93% (inactive) | 89.5% (inactive) | 86.4% (inactive) | 99.6% (inactive) | 9.62% (inactive) | 90% | 99.6% | -2% (inactive) | -6.23% (inactive) | -12.5% (inactive) | -4.73% (inactive) | 0.44% (inactive) | 104% (inactive) | 96.2% (inactive) | 1.35% (inactive) | 5.59% (inactive) |
| COc1ccc(C2CC(c3ccc(Cl)cc3Cl)n3nc(N)nc3N2)cc1 (stereo not drawn) | 95% | 93.5% (inactive) | 95% (inactive) | 79.8% (inactive) | 90.4% (inactive) | -0.635% (inactive) | 91.1% | 90.4% | 0.64% (inactive) | 3.67% (inactive) | 7.35% (inactive) | 25.7% (inactive) | 3.63% (inactive) | 90.9% (inactive) | 91.3% (inactive) | 1.59% (inactive) | 4.26% (inactive) |
| O=C(c1sc2ccccc2c1Cl)N(Cc1cccs1)C1CCS(=O)(=O)C1 (stereo not drawn) | 100% | 100% (inactive) | 100% (inactive) | 73.2% (inactive) | 85.5% (inactive) | 3.69% (inactive) | 81.8% | 85.5% | 1.07% (inactive) | 0.17% (inactive) | -7.52% (inactive) | -11.5% (inactive) | -4.05% (inactive) | 92.2% (inactive) | 86.5% (inactive) | 0.395% (inactive) | 7.16% (inactive) |
| COc1ccc(C(C)N2CC34C=CC(O3)C(C(=O)OCC(C)C)C4C2=O)cc1 (stereo not drawn) | 103% | 89.5% (inactive) | 103% (inactive) | 97.2% (inactive) | 85.1% (inactive) | 3.22% (inactive) | 81.9% | 85.1% | -4.27% (inactive) | -2.33% (inactive) | -0.88% (inactive) | -7.06% (inactive) | -2.51% (inactive) | 103% (inactive) | 88.5% (inactive) | 1.82% (inactive) | 4.69% (inactive) |
| O=C(CSc1nc2c(c(=O)n1-c1ccc(F)cc1)SCC2)NCC1CCCO1 (stereo not drawn) | 93.5% | 101% (inactive) | 93.5% (inactive) | 92.6% (inactive) | 105% (inactive) | 12% (inactive) | 92.6% | 105% | -2.4% (inactive) | -1.61% (inactive) | -8.12% (inactive) | -16.6% (inactive) | -3.46% (inactive) | 98.2% (inactive) | 90.9% (inactive) | 1.46% (inactive) | 5.77% (inactive) |
| CC(C)CNc1oc(-c2ccc(F)cc2)nc1C#N | 108% | 110% (inactive) | 108% (inactive) | 103% (inactive) | 94.2% (inactive) | 1.69% (inactive) | 92.5% | 94.2% | -7.47% (inactive) | -4.1% (inactive) | -15.3% (inactive) | -11.5% (inactive) | 1.69% (inactive) | 101% (inactive) | 84.7% (inactive) | 0.19% (inactive) | 5.05% (inactive) |
| O=C(O)C1C2C=CC3(CN(C4CCCC4)C(=O)C13)O2 (stereo not drawn) | 101% | 100% (inactive) | 101% (inactive) | 100% (inactive) | 83.7% (inactive) | -9.36% (inactive) | 93.1% | 83.7% | -7.07% (inactive) | -4.83% (inactive) | 1.69% (inactive) | 2.54% (inactive) | -0.64% (inactive) | 104% (inactive) | 95.5% (inactive) | 2.34% (inactive) | -0.17% (inactive) |
| COCCOC(=O)c1[nH]c2c(c1C)C(=O)CC(c1ccco1)C2 (stereo not drawn) | 85% | 71.5% (inactive) | 85% (inactive) | 57% (inactive) | 23.6% (active) | -37.2% (inactive) | 60.9% | 23.6% | 0.64% (inactive) | 5.67% (inactive) | -16% (inactive) | -15.1% (inactive) | -4.07% (inactive) | 18.9% (active) | 23.9% (active) | 2.79% (inactive) | 2.52% (inactive) |
| CN(C)CCCN1C(=O)c2oc3ccc(Cl)cc3c(=O)c2C1c1cccnc1 (stereo not drawn) | 100% | 90.5% (inactive) | 100% (inactive) | 96.7% (inactive) | 83% (inactive) | 3.07% (inactive) | 79.9% | 83% | -2.93% (inactive) | 3.5% (inactive) | -2.16% (inactive) | 4.2% (inactive) | -1.8% (inactive) | 93.5% (inactive) | 92.7% (inactive) | 0.22% (inactive) | -2.19% (inactive) |
